“And” between values parts separate entries of the source, which are not always exact repeats. Identical values can stand only once. Results filed as inconclusive are left out. The source made the active and inactive calls. Unless noted, calls follow the shape of the dose curve; as a rule, active = well fitted curve in the direction sought with a large enough effect; inconclusive = small, poorly fitted or top-dose-only effect, or another doubt; inactive = no such curve, though single readings can be large; an effect the other way counts as inactive or inconclusive.
Legend:
WaGa = assay: qHTS assay to identify novel small-molecules to repurpose for Merkel cell carcinoma treatment (AID 1296009); conditions: MCC and control cell lines, CellTiter-Glo viability, 72 h; series mostly up to 46 µM; also: nearly all actives have a fitted effect of over 60% in size; also: potency is read from the fitted curve at half-maximal effect
Summary of the method: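 After compound transfer in DMSO, plates were kept 72 hr at 37 degree celsius. Luminescent ATP signal from CellTiter-Glo served as viability measure, normalized against DMSO and no-cell controls.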

C33A = assay: Primary qHTS to identify gynecologic anti-cancer compounds using libraries of approved drugs and bioactive compounds (AID 1345084); conditions: Gynecologic cancer cell panel viability, ATPlite luminescence, 48 h; series mostly up to 57.5 µM; also: nearly all actives have a fitted effect of over 55% in size; also: potency is read from the fitted curve at half-maximal effect
Summary of the method: (§1)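 Cytotoxicity screen measuring ATP content by luciferase luminescence. Each compound is applied at five concentrations for 48 h at 37 C with 5% CO2.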

CASKI = assay: as above; conditions: Gynecologic cancer cell panel viability, ATPlite luminescence, 48 h; series mostly up to 57.5 µM
Summary of the method: as §1

HeLa = assay: as above; conditions: Gynecologic cancer cell panel viability, ATPlite luminescence, 48 h; series mostly up to 57.5 µM
Summary of the method: as §1

Hek293T = assay: as above; conditions: Gynecologic cancer cell panel viability, ATPlite luminescence, 48 h, control line for the selectivity index; series mostly up to 57.5 µM
Summary of the method: as §1

JEG-3 = assay: as above; conditions: Gynecologic cancer cell panel viability, ATPlite luminescence, 48 h; series mostly up to 57.5 µM
Summary of the method: as §1

OV90 = assay: as above; conditions: Gynecologic cancer cell panel viability, ATPlite luminescence, 48 h; series mostly up to 57.5 µM
Summary of the method: as §1

PA-1 = assay: as above; conditions: Gynecologic cancer cell panel viability, ATPlite luminescence, 48 h; series mostly up to 57.5 µM
Summary of the method: as §1

SKOV3 = assay: as above; conditions: Gynecologic cancer cell panel viability, ATPlite luminescence, 48 h; series mostly up to 57.5 µM
Summary of the method: as §1

Es-2 = assay: as above; conditions: Gynecologic cancer cell panel viability, ATPlite luminescence, 48 h; series mostly up to 57.5 µM
Summary of the method: as §1

Tov-21-G = assay: as above; conditions: Gynecologic cancer cell panel viability, ATPlite luminescence, 48 h; series mostly up to 57.5 µM
Summary of the method: as §1

Tov112D = assay: as above; conditions: Gynecologic cancer cell panel viability, ATPlite luminescence, 48 h; series mostly up to 57.5 µM
Summary of the method: as §1

[1] = qHTS assay to identify inhibitors of the type 1 interferon - major histocompatibility complex class I in skeletal muscle: Counter screen cell viability and HiBit confirmation (AID 1347412); conditions: iHSKM muscle cells + IFN-b, HiBiT or CellTiter-Glo, 24 h; Potency: HiBiT; Viability, at 45.9 µM (top of the series); also: nearly all actives have a fitted effect of over 60% in size; also: potency is read from the fitted curve at half-maximal effect
Summary of the method: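 After 24 h with human IFN-beta (4 ng/ml) and compound titrations (top 46 uM final, 1:3, 12 points), HLA-B HiBit myoblasts were lysed for either Nano-Glo HiBiT luminescence or CellTiter Glo viability on paired plates.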

[2] = Drug repurposing screens with cells derived from glioblastoma tumor samples (AID 1345199); conditions: GBM patient neurospheres viability, ATP luminescence, 48 h; also: nearly all actives have a fitted effect of over 40% in size; also: potency is read from the fitted curve at half-maximal effect; as to activity, negative = cell killing: % is scaled to controls: 0 for no effect and ±100 for the full control effect
Summary of the method: (§2)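 Four patient lines of CD133+ GBM neurospheres were screened at several concentrations; hits were retested in those lines plus three slower-growing GBM lines, using 48-hour treatment and ATP-based viability.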

astro = assay: as above; conditions: viability, ATP luminescence, 48 h; series mostly up to 45.9 µM
Summary of the method: as §2

[3] = target: Nuclear receptor subfamily 1 group I member 2 (Rattus norvegicus) (UniProt Q9R1A7); assay: qHTS assay for small molecule activators of the rat pregnane X receptor (rPXR) signaling pathway (AID 651751; call rule not given here; also: 0% is about no effect); conditions: rPXR reporter cells, luciferase (One-Glo), 24 h
Chain of Nuclear receptor subfamily 1 group I member 2 (Rattus norvegicus) (Q9R1A7 whole entry, looked up): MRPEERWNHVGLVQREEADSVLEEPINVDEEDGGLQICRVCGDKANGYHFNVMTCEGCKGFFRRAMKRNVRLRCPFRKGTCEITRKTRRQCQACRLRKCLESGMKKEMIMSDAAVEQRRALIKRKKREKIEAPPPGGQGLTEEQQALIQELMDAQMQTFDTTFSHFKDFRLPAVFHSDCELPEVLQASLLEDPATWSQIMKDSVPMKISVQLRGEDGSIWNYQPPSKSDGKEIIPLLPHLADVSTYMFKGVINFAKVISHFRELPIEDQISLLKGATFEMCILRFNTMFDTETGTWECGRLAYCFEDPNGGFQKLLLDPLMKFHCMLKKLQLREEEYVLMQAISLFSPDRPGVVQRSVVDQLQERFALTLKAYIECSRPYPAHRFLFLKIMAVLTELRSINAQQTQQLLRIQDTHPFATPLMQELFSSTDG

[4] = qHTS assay for small molecule activators of the human pregnane X receptor (PXR) signaling pathway (AID 720659; call rule not given here; also: 0% is about no effect)
[5] = at 21.2 µM (top of the series), tumour line D
[6] = at 21.3 µM (top of the series), tumour line A
[7] = at 45.9 µM (top of the series), tumour line B
[8] = at 45.9 µM (top of the series), tumour line D
[9] = at 46 µM (top of the series), tumour line A
[10] = at 46.1 µM (top of the series), tumour line C

COc1cc(F)c(F)c(Nc2ccc(I)cc2F)c1NS(=O)(=O)C1(C[C@H](O)CO)CC1
inactive: Potency (WaGa) | Potency (C33A) | Potency (CASKI) | Potency (HeLa) | Potency (Hek293T) | Potency (JEG-3) | Potency (PA-1) | Potency (SKOV3)
active: Potency (OV90) 2.51 µM

COc1cc(Oc2ccnc3cc(OC)c(OC)cc23)ccc1NC(=O)NC(C)c1nccs1 (stereo unspecified)
inactive: Potency (WaGa) | Potency (C33A) | Potency (CASKI) | Potency (Es-2) | Potency (HeLa) | Potency (Hek293T) | Potency (JEG-3) | Potency (OV90) | Potency (PA-1) | Potency (SKOV3) | Potency (Tov-21-G) | Potency (Tov112D)

CCOc1ccn(-c2ccc(F)cc2)c(=O)c1C(=O)Nc1ccc(Oc2ccnc(N)c2Cl)c(F)c1
inactive: Potency (WaGa) | Potency (C33A) | Potency (CASKI) | Potency (Es-2) | Potency (Hek293T) | Potency (JEG-3) | Potency (OV90) | Potency (PA-1) | Potency (SKOV3) | Potency (Tov-21-G) | Potency (Tov112D)

CN(C)c1ccc(C2Nc3ccc4ccccc4c3C3=C2C(=O)CC(C)(C)C3)cc1Br (stereo unspecified)
inactive: Potency (WaGa) | Potency (C33A) | Potency (CASKI) | Potency (Es-2) | Potency (HeLa) | Potency (Hek293T) | Potency (JEG-3) | Potency (OV90) | Potency (PA-1) | Potency (SKOV3) | Potency (Tov112D)

CC[C@@H](C)[C@H](NC(=O)[C@H](CC1CCCCC1)NC(=O)c1ccno1)C(=O)N1CCC2(CCc3ccccc32)CC1
inactive: Potency (WaGa) | Potency (C33A) | Potency (CASKI) | Potency (Es-2) | Potency (HeLa) | Potency (Hek293T) | Potency (JEG-3) | Potency (OV90) | Potency (PA-1) | Potency (SKOV3) | Potency (Tov-21-G) | Potency (Tov112D) | Potency [1]

CCCCNc1cc(C(=O)O)cc(S(N)(=O)=O)c1Oc1ccccc1
inactive: Potency (WaGa) | Potency (C33A) | Potency (CASKI) | Potency (Es-2) | Potency (HeLa) | Potency (JEG-3) | Potency (OV90) | Potency (PA-1) | Potency (SKOV3) | Potency (Tov-21-G) | Potency (Tov112D) | activity, negative = cell killing [2, 5] -6.33% | activity, negative = cell killing [2, 6] -23.2% | Potency (astro)

COc1nc(-c2ccc3c(c2)OCO3)n(-c2ccc(NC(=O)CSc3ccccc3)cc2)n1
inactive: Potency (WaGa) | Potency (C33A) | Potency (CASKI) | Potency (Es-2) | Potency (Hek293T) | Potency (JEG-3) | Potency (OV90) | Potency (PA-1) | Potency (SKOV3) | Potency (Tov-21-G) | Potency (Tov112D)

CNCc1ccc(-c2[nH]c3cc(F)cc4c3c2CCNC4=O)cc1
inactive: Potency (WaGa) | Potency (C33A) | Potency (CASKI) | Potency (Es-2) | Potency (HeLa) | Potency (Hek293T) | Potency (JEG-3) | Potency (OV90) | Potency (PA-1) | Potency (SKOV3) | Potency (Tov-21-G) | Potency (Tov112D)

CCCS(=O)(=O)Nc1ccc(F)c(C(=O)c2c[nH]c3ncc(-c4ccc(Cl)cc4)cc23)c1F
active: Potency (PA-1) 10 µM
inactive: Potency (WaGa) | Potency (C33A) | Potency (CASKI) | Potency (HeLa) | Potency (Hek293T) | Potency (JEG-3) | Potency (OV90) | Potency (SKOV3) | Potency (Tov112D)

CCn1cc(C(=O)O)c(=O)c2cc(F)c(N3CCNC(C)C3)c(F)c21 (stereo unspecified)
inactive: Potency (WaGa) | Potency (C33A) | Potency (CASKI) | Potency (Es-2) | Potency (HeLa) | Potency (Hek293T) | Potency (JEG-3) | Potency (OV90) | Potency (PA-1) | Potency (SKOV3) | Potency (Tov-21-G) | Potency (Tov112D) | activity, negative = cell killing [2, 7] -18.8% and -6.47% | activity, negative = cell killing [2, 8] -1.92% and -11.9% | activity, negative = cell killing [2, 9] -14% and -29.8% | activity, negative = cell killing [2, 10] -19.8% and -7.41% | Potency (astro)

CC(C[N+](C)(C)C)OC(N)=O (stereo unspecified)
inactive: Potency (WaGa) | Potency (C33A) | Potency (CASKI) | Potency (Es-2) | Potency (HeLa) | Potency (Hek293T) | Potency (JEG-3) | Potency (OV90) | Potency (PA-1) | Potency (SKOV3) | Potency (Tov-21-G) | Potency (Tov112D) | activity, negative = cell killing [2, 7] -0.814% | activity, negative = cell killing [2, 8] 5.66% | activity, negative = cell killing [2, 9] -20.4% | activity, negative = cell killing [2, 10] 5.23% | Potency (astro)

CS(=O)(=O)c1cccc(CNc2nc(Nc3ccc4c(c3)CCC(=O)N4)ncc2C(F)(F)F)c1
inactive: Potency (C33A) | Potency (CASKI) | Potency (Es-2) | Potency (Hek293T) | Potency (OV90) | Potency (Tov112D)
active: Potency (WaGa) 16.6 µM | Potency [1] 11.1 µM

CCc1cc(Nc2nccc(-c3c(-c4ccc(OC)c(C(=O)Nc5c(F)cccc5F)c4)nc4ccccn34)n2)c(OC)cc1N1CCC(N2CCN(S(C)(=O)=O)CC2)CC1
inactive: Potency (WaGa) | Potency (C33A) | Potency (CASKI) | Potency (Es-2) | Potency (Hek293T) | Potency (JEG-3) | Potency (OV90) | Potency (SKOV3) | Potency (Tov-21-G) | Potency (Tov112D) | Potency [1]

CCCc1nn(C)c2c(=O)[nH]c(-c3cc(S(=O)(=O)N4CCN(C)CC4)ccc3OCC)nc12
active: Potency ([2]; tumour line A) 22.4 µM
inactive: Potency (WaGa) | Potency (C33A) | Potency (CASKI) | Potency (Es-2) | Potency (HeLa) | Potency (Hek293T) | Potency (JEG-3) | Potency (OV90) | Potency (PA-1) | Potency (SKOV3) | Potency (Tov-21-G) | Potency (Tov112D) | activity, negative = cell killing [2, 7] -8.65% | activity, negative = cell killing [2, 8] -23.3% | activity, negative = cell killing [2, 10] 12.9% | Potency (astro)

Nc1ccc(S(=O)(=O)Nc2ccnn2-c2ccccc2)cc1
inactive: Potency (WaGa) | Potency (C33A) | Potency (CASKI) | Potency (Es-2) | Potency (HeLa) | Potency (Hek293T) | Potency (JEG-3) | Potency (OV90) | Potency (PA-1) | Potency (Tov-21-G) | Potency (Tov112D) | activity, negative = cell killing ([2]; at 20 µM (top of the series), tumour line C) -5.82% | activity, negative = cell killing ([2]; at 21.2 µM (top of the series), tumour line B) -5.49% | activity, negative = cell killing [2, 5] -1.62% | activity, negative = cell killing [2, 6] -21.3% | Potency (astro)

Cn1cnc([N+](=O)[O-])c1Sc1ncnc2nc[nH]c12
active: Potency (WaGa) 1.91 µM | Potency (C33A) 8.91 µM and 7.94 µM | Potency (CASKI) 1.26 µM and 3.55 µM | Potency (Es-2) 3.16 µM and 10 µM | Potency (HeLa) 1.41 µM | Potency (Hek293T) 15.8 µM and 28.2 µM | Potency (JEG-3) 3.16 µM | Potency (OV90) 3.98 µM and 7.08 µM | Potency (PA-1) 1.12 µM and 7.08 µM | Potency (Tov-21-G) 1.12 µM and 3.16 µM | Potency (Tov112D) 5.62 µM and 7.08 µM | Potency ([2]; tumour line A) 2.51 µM
inactive: Potency (SKOV3) | activity, negative = cell killing [2, 7] -21.8% | activity, negative = cell killing [2, 10] -41.7% | max response [3] -0.454% and -2.45% | outcome [4]
